Measured values as given in PubChem BioAssay (NCI).
About 79,000 compounds went through this panel and 15% of them were active in at least one assay; those are over-represented in the sample as a whole. Unmarked numbers belong to inactive results. Rule as the data show it: active = growth inhibition above about 70%; inactive = the rest. Where a SMILES comes first, the peptide text is derived from it. [ ]: non-standard residue; d: D form. The star is where a group is joined. Ac5c = NC1(C(=O)O)CCCC1; Cbz = O=C(OCc1ccccc1)*

Assay: NCI Yeast Anticancer Drug Screen. Data for the mlh1 rad18 strain (AID 175)
Conditions: S. cerevisiae mlh1 rad18 strain growth inhibition; at 50.0 µM; stronger effect = higher value
Outline: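 Read-out is yeast growth inhibition, calculated against vehicle-only controls. The compound was applied to a strain engineered with DNA damage repair alterations.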

SMILES | growth inhibition [%]
CC(=O)CC(=O)Nc1cccc(C)c1 | -5.65
CCC(C)CN1C(=O)NC(C)(Cc2ccccc2)C1=O (stereo not given) | 4.25
Cc1ccc(C(=O)Nc2ccc(S(=O)(=O)O)c3cc(S(=O)(=O)O)cc(S(=O)(=O)O)c23)cc1N | -28.2
O=C(O)c1ccncc1C(=O)c1csc2ccccc12 | 19.3
COc1ccc(/C=C/C(C)=O)c(OC)c1 | -4.95
CS1(=O)=NC(=O)C(N2C(=O)c3ccccc3C2=O)CC1 (stereo not given) | 5.5
BrC1CC2CCCCC2CC1Br (stereo not given) | 9.65
Nc1nc(Cl)c2nc(Cl)n(C3OC(CO)C(O)C3O)c2n1 (stereo not given) | -4.25
Nc1nc(-c2cc(-c3ccco3)nc(N)n2)cc(-c2ccco2)n1 | -17.6
COC(=O)C(/C(=N/NC(N)=O)C(=O)Nc1c(C)cccc1C(C)(C)C)c1nc2ccc(Cl)cc2[nH]c1=O (stereo not given) | 0.1
Cc1ccc(Nc2nc(C)c(C(=O)CC(=O)C(=O)Nc3c(C)cccc3C(C)(C)C)s2)cc1 | 2.85
Clc1nc2ccccc2s1 | 3.2
O=C(O)/C(=C(\CO)c1ccccc1)c1ccccc1 | 26.7
CCCCC(=O)CCC(=O)O | 12.7
O=C(O)CSc1ccn(Cc2ccccc2)c1 | -22.6
O=C(O)CNC(=O)C1(NC(=O)CNC(=O)OCc2ccccc2)CCCC1 (Cbz-Gly-[Ac5c]-Gly-OH) | 18.3
O=c1c2ccccc2n2c(-c3ccc(O)cc3)nnc2n1-c1ccccc1 | -14.8
COc1ccccc1/C=C1\C(=O)N(C(=O)Cc2ccccc2)N=C1C | -25.4
CCOC(=O)/C(O)=C(/C=N\C(=S)Nc1ccccc1Cl)C(=O)OCC | -41.4
O=C1CC[C@H](NC(=O)Cc2ccccc2)C(=O)N1 | -13.6

SMILES | growth inhibition [%]
CN(C)C(=S)/N=c1\ss/c(=N\C(=S)N(C)C)n1-c1ccc2c(c1)OCO2 | 1.7
COC(=O)C1Cc2ccccc2C1=O (stereo not given) | -6.45
CCCCCCSCCO | 2.55
Cc1nc(N=C(N)N)nc2ccccc12 | 14.2
CCOC(=O)c1[nH]n(-c2ccccc2)c(=O)c1/C=N/C(=S)Nc1c(CC)cccc1CC | -15.1
CC1=C(O[Si](C(C)C)(C(C)C)C(C)C)C2CC1(OS(=O)(=O)C(F)(F)F)[C@H]1C(=O)N(c3ccccc3)C(=O)[C@@H]21 (stereo not given in full) | -20.9
CC1SC2(C(=O)Nc3ccccc32)N(c2ccc(Cl)cc2)C1=O (stereo not given) | 10.7
O=C(NCCN1CCOCC1)c1ccc(C(=O)NCCN2CCOCC2)cc1 | 33.9
CC(=O)OCC1OC(OCC(OC(C)=O)C(OC(C)=O)C(OC(C)=O)c2cnn(-c3ccccc3)n2)C(OC(C)=O)C(OC(C)=O)C1OC(C)=O (stereo not given) | 6.5
Nc1nc(CCC(=O)O)cs1 | -18.7
Nc1ncnc2c1ncn2C1CCN(CCO)C1=O (stereo not given) | -14.8
COC(=N)c1nnn(-c2ccccc2)n1 | -17.9
Cc1ccc(C(=O)Cc2ccccc2)cc1 | 1.05
CCC1(CC)C(=O)N(C(=O)c2ccc(C)cc2)N(C(=O)c2ccc(C)cc2)C1=O | -17.3
O=c1[nH]nc(Cc2ccccc2)n1/N=C\c1ccccc1 | -43.2
CCOC(=O)c1c(C)c2c(n1C)CC/C(=C\N1CCN(c3ccccc3)CC1)C2=O | 18.3
COc1ccc(NS(=O)(=O)c2ccc(NCc3c4ccccc4nc4ccccc34)cc2)nn1 | 18.5
O=C(Nc1ccccc1[N+](=O)[O-])OCc1ccccc1 | 8.2
CC1(C)C(N)C(C)(C)C1N (stereo not given) | 2.3
O=C1CN(N2CCOCC2)CC(=O)N2CCCCN12 | 6.25
